Assay outcomes deposited in PubChem BioAssay by National Center for Advancing Translational Sciences (NCATS).
HCMV inh – blocks human cytomegalovirus replication | HFF cells, HCMV-luciferase reporter, 72 h; active compounds read low | activity change, negative = inhibition, % at 57.5 µM | actives 4.5% (n = 410,000) | AID 1259415; in the data active means activity change below about -60%; inconclusive means no clear call, values can overlap the other calls; inactive means above about -39%
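Luciferase read-out from HCMV-luciferase-infected HFFs (MOI 1 PFU/cell) 72 h post infection at 37C; compounds added after 16 h cell attachment; activity normalized between buffer-only basal and Salinomycin (10uM) inhibitor controls.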
CHX counter – counter-screen for Shiga toxin inhibitors: cycloheximide protein synthesis inhibition | cell reporter, cycloheximide protein synthesis inhibition counterscreen | max response, % | AID 2314 | actives 12% (n = 300,000); in the data active means max response mostly above about 13%, no sharp cut-off; inactive means mostly below about 14%; further: read at 38.3 µM for the half of the compounds with a filed dose
Pf growth 48h – inhibits P. falciparum growth in the first generation, 48 h | P. falciparum luciferase growth in erythrocytes, 48 h | Potency, µM (highest dose often 28.7 µM), hits mostly inhibitors | actives 5.9% (n = 310,000) | AID 504832
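A one-generation exposure of luciferase-tagged malaria parasites in RPMI 1640/Albumax erythrocyte culture, 37 C and 5% CO2. Inhibition is inferred from decreased luminescence after adding detection reagent.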
Pf growth 96h – P. falciparum growth inhibition at 96 hour, primary screen for plastid delayed-death inhibitors; AID 504834; Potency, µM (doses to about 28.7 µM), actives largely listed as inhibitors; P. falciparum luciferase reporter growth, 96 h; actives 6.9% (n = 320,000)
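96 h incubation, 37 C, 5% CO2, of luciferase-reporter P. falciparum-infected RBCs (2% hematocrit, 0.05% parasitemia final) with test compounds; endpoint luminescence.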
Shiga toxin inh – blocks Shiga toxin action in Vero cells; inhibition, % at 38.7 µM; actives 9.2% (n = 290,000); Vero cells, Shiga toxin protein synthesis inhibition reporter; in the data active means inhibition mostly above about 28%, no sharp cut-off; inactive means mostly below about 43%
Numbers stand for hits; . = inactive; ? = inconclusive; / = no result given. The list is not random: actives were taken first. Their share in the collection is about 20%. Unless noted, the call rests on the fitted dose curve; in most records, active means well fitted inhibition curve with a large enough effect; inconclusive means small, poorly fitted or top-dose-only effect, or another doubt; inactive means no such curve, though single readings can be large or run the other way.

SMILES | HCMV inh | CHX counter | Pf growth 48h | Pf growth 96h | Shiga toxin inh
Cc1cccc(Nc2nc(Cl)ncc2F)c1C | . | . | . | . | /
COc1cc(NC(=S)NC(=O)CCc2ccccc2)cc(OC)c1 | -84.0 | . | ? | . | .
CCc1cccc2c(C(=O)CCl)c[nH]c12 | . | . | . | ? | .
O=C(CCc1nc2ccccc2s1)c1ccccc1 | . | 37 | . | ? | .
CN(C)CCn1nnnc1SCC1=C(C(=O)O)N2C(=O)[C@@H](NC(=O)Cc3csc(N)n3)[C@H]2SC1 | . | / | . | . | /
CCOc1ccc(NC(=O)c2ccc3c(c2)OCCO3)cc1S(=O)(=O)N(CC)CC | . | / | 13.1µM | 13.1µM | /
Cc1ccc(-c2nnc(Nc3ccc4c(c3)OCO4)c3ccccc23)cc1S(=O)(=O)NCCO | -94 | . | 3.3µM | ? | .
COc1ccc2c(c1OC)C(=O)N1N=C(c3ccc(Cl)cc3)CC21 (centres undefined) | ? | 13 | 5.9µM | . | .
CC(=O)OCC1OC(COC(C)=O)(c2ccc(C)cc2)C(OC(C)=O)C1OC(C)=O (centres undefined) | . | / | / | / | /
O=C(Cn1cc(SCc2ccc(Br)cc2)c2ccccc21)N1CCCCC1 | . | / | / | / | /
COc1cccc(C(=O)Nc2cccc(OCC(=O)c3ccccc3)c2)c1 | . | 21 | ? | . | .
CC(C)c1cccc(-c2csc(C(C)(O)c3ccccc3)n2)c1 (centres undefined) | . | / | / | / | /
CC(=O)Nc1ccc(NC(=O)CSc2nc3ccccc3nc2N2CCC(C)CC2)cc1 | . | 19 | ? | . | .
Cc1cc(C)c(Cn2cnc(-c3ccc([N+](=O)[O-])cc3)c2)c(C)c1 | ? | . | ? | ? | .
Cc1ccc(S(=O)(=O)/N=C(/Nc2nc(C)cs2)c2ccccc2)cc1 | . | / | / | / | /
CCC(=O)NCc1ccc(-c2nc3ncccc3o2)cc1 | . | 16.4 | . | ? | .
O=C(CCNNC(=O)c1ccncc1)NCc1ccccc1 | -103 | . | . | ? | .
Cc1ccc(CNC(=O)CSc2ncccn2)cc1 | . | 24 | . | . | 43
CCOc1ccc(NC(=O)COC(=O)c2c[nH]c3ccccc23)cc1 | . | / | / | / | /
O=C1OC(c2ccc3c(c2)OCO3)N(C(=O)c2ccc(Cl)c(Cl)c2)c2ccccc21 (centres undefined) | . | 39 | ? | / | 117
Cc1ccc(NC(=O)CSc2nncn2-c2ccccn2)cc1Cl | . | . | . | . | .
O=C(CSc1nnc(Nc2ccccc2)s1)Nc1cccc(S(=O)(=O)N2CCCCC2)c1 | . | 49.5 | ? | . | 57.6
CNc1ncc(C(=O)c2ccc(Cl)cc2)s1 | . | 34.7 | . | . | 69.3
Cc1cc(C)c(NS(=O)(=O)c2ccc3c(c2)NC(=O)CC(=O)N3)c(C)c1 | ? | . | . | ? | .
COc1cccc(CNC(=O)Cc2ccc(-n3c(=O)[nH]c4ccccc4c3=O)cc2)c1 | -97 | . | . | . | .
SMILES | HCMV inh | CHX counter | Pf growth 48h | Pf growth 96h | Shiga toxin inh
O=C(Nc1cccc(Cl)c1)Nc1csc([N+](=O)[O-])c1 | -97 | 16 | 3.7µM | 2.6µM | 46
O=C(CCN1C(=O)S/C(=C\C=C\c2ccccc2)C1=O)Nc1ccc(O)cc1 | ? | 32 | . | . | 52
CN1CCN(C(=O)c2ccc3c(=O)n(CCc4ccccc4)c(=S)[nH]c3c2)CC1 | . | / | / | / | /
O=C(NC(=O)c1ccccc1O)c1ccc(C(F)(F)F)cc1 | . | . | ? | 2.3µM | .
CC1CCN(Cc2c(C(=O)N/N=C/c3ccc(OC(C)C)cc3)nnn2-c2nonc2N)CC1 | . | . | ? | . | .
Oc1c(/C=C/C=C/C=Nc2ccccc2)sc(=S)n1Cc1ccccc1 | . | 25 | . | . | 72
CC(C)(C)c1ccc(/C=C/C(=O)N2CCN(c3ncccn3)CC2)cc1 | . | . | . | . | .
Cc1cc(SCc2cccc(Cl)c2)nc(=O)[nH]1 | . | . | . | . | .
CCOc1ccc(C2C(C(=O)Nc3ccccc3)=C(C)Nc3nc(-c4ccccc4)nn32)cc1OC (centres undefined) | . | / | / | / | /
CN(C)c1ccc(C=NNC(=O)c2cccnc2)cc1 | . | / | / | / | /
CC1(C)Oc2ccc3ccc(=O)oc3c2[C@@H](O)[C@@H]1O | . | / | ? | . | /
NC(=O)c1ccc(NC(=O)Cc2csc(-c3ccccc3)n2)cc1 | . | . | . | . | .
O=C(/C=C/c1ccc2c(c1)OCO2)NCCSCc1cccc(Cl)c1 | . | 21.3 | . | . | .
COc1ccc(Sc2nnc(Cc3ccccc3)c3ccccc23)cc1 | -89 | . | ? | . | .
COC(=O)c1c(NC(=O)CSc2nc3ccccc3c(=O)n2-c2ccccc2)sc(C)c1C | . | . | ? | 9.3µM | .
COc1ccccc1NS(=O)(=O)c1cc(NC(=O)c2sccc2C)ccc1N1CCCC1 | ? | . | ? | ? | .
CCn1cc(C2=NC(c3ccccc3)CO2)c2ccccc21 (centres undefined) | . | . | . | . | .
CC1=C(C(=O)Nc2ccccn2)C(c2ccc(N(C)C)cc2)n2ncnc2N1 (centres undefined) | . | . | . | . | .
Cc1[nH][nH]c(=O)c1N=Nc1ccc(Cl)cc1 | . | . | . | ? | .
CCOc1ccc(-c2n[nH]c(C)c2-c2ccccc2OC)c(O)c1 | . | . | 3.3µM | . | .
COc1ccc(OC)c(NC(=O)C2CCN(Cc3cnn(-c4ccccc4)c3-n3cccc3)CC2)c1 | . | . | / | ? | .
O=C(Nc1cccc(-c2nc3cccnc3s2)c1)c1ccco1 | . | 20 | . | ? | 57
O=C1NC(=O)C2(CCCC2C(=O)O)N1 (centres undefined) | . | / | / | / | /
Cc1cccc(NC(=S)NCc2ccc(F)cc2)c1 | . | . | . | . | .
COc1ccc(NC(=O)Nc2cccc3[nH]c([C@@H]4O[C@H](CO)[C@@H](O)[C@H](O)[C@H]4O)nc23)cc1OC1CCCC1 | . | / | / | / | /
SMILES | HCMV inh | CHX counter | Pf growth 48h | Pf growth 96h | Shiga toxin inh
CN(C)c1ccc(/C=N/NC(=O)c2ccn(C)n2)cc1 | . | 33 | . | . | 34
Cc1cccn2cc(CCNC(=O)Cc3cccs3)nc12 | . | . | . | . | .
CC(C)(C)c1ccc(C(=O)N2CCCN(c3ccc([N+](=O)[O-])cn3)CC2)cc1 | . | . | ? | 12µM | .
CCOC(=O)c1ccc(CN(Cc2ccc(Cl)cc2Cl)S(=O)(=O)c2cccc(Cl)c2)cc1 | . | / | / | / | /
Cc1cccc(N/N=C(\C(N)=O)C2=NC(C)(C)Cc3ccccc32)c1 | -98 | . | 5.9µM | 4.7µM | .
CCOC(=O)C1CCN(S(=O)(=O)c2cccc3nonc23)CC1 | . | . | . | . | .
O=C(CSc1nc2nc3c(cc2c(=O)n1-c1ccccc1)CCCC3)Nc1ccccc1 | ? | . | ? | 12µM | .
COC(=O)c1ccc(COC(=O)c2cccn2C)o1 | . | 24 | . | . | 140
Cc1ccc(CCNC(=O)c2cc3ccccn3n2)cc1 | . | / | / | / | /
